Source: PubChem
Shown are actives, neighbours in structure and some others; about 0.9% of the full set was active somewhere.
RECQ1 inh-1: blocks DNA unwinding by human RECQ1 | P46063 | RECQ1 DNA unwinding, red fluorescence kinetic read | Potency, µM (highest dose often 57.3 µM), for inactives: at the top dose activity, negative = inhibition, actives largely listed as inhibitors | 240,000 tested, 0.54% active;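 also: plate controls were vehicle for no effect and no enzyme for full effect; nearly all actives have a fitted effect of over 30% in size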
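RECQ1T1 50 nM; forked duplex (20 bp + 30-nt ss tails) 200 nM, ATP 2 mM final; pH 8.0, 2 mM MgCl2, 2.5 ug/ml poly(dI-dC); 15 min compound preincubation; discontinuous kinetic read over 2 h at RT.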
LMNA splice mod: LMNA splicing modulation; HeLa LMNA splicing GFP/RFP minigene ratio, 48 h; 200,000 tested, 0.01% active; Potency, µM (titrated, usually from 46.1 µM), inactives show at the highest dose ratio change, negative = inhibition, actives largely listed as inhibitors; active = well fitted inhibition curve with a large enough effect in the signal ratio, with a control signal flat, not every such curve was filed as active; inconclusive = small, poorly fitted or top-dose-only effect, or effect the other way, or a change in a side signal; the % refers to the signal ratio
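S3 HeLa stable clones carrying a lamin A-EGFP splicing minigene plus DsRed2 were seeded at 600 cells/well in Opti-MEM with 2% FBS, pin-dosed and incubated 48 h at 37°C. Acumen cytometry (488 nm) gave the GFP/RFP total-intensity ratio.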
GCN5L2 inh: GCN5L2 (KAT2A) acetyltransferase inhibition. Potency, µM (titrated, usually from 58.9 µM), for the others: top-dose activity change, negative = inhibition, most hits filed as inhibitors. AID 504327. Q92830. GCN5L2 HAT assay, ThioGlo1 CoA-SH fluorescence. 390,000 tested, 0.21% active
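qHTS, 1536-well. 20nM enzyme, pH 7.5 HEPES/EDTA/Tween-20 buffer; 15 min compound preinc., RT. Start: 75uM H3(1-25), 70uM AcCoA, 50uM ThioGlo1. Read Ex340/Em540 at t=0 (autofluorescence flag) and t=20 min.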
APE1 inh-1: blocks human APE1 abasic DNA cleavage; Potency, µM (series often up to 65.8 µM), for inactives: top-dose activity change, negative = inhibition, usual class: inhibitors; AID 2517; recombinant APE1, TAMRA/BHQ-2 abasic DNA cleavage fluorescence; 350,000 tested, 0.35% active; P27695;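 also: plate controls were vehicle for no effect and reference inhibitor for full effect; nearly all actives have a fitted effect of over 55% in size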
Target sequence (P27695 whole entry, looked up): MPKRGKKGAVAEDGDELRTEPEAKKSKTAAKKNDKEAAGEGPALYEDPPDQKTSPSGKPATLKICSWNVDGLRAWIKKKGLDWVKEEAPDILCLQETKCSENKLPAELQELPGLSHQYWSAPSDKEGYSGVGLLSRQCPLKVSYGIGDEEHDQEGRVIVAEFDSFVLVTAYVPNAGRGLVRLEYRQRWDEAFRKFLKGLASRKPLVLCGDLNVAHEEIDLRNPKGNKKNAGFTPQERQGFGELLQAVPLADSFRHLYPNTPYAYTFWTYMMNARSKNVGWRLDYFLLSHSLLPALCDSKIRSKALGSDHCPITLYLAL
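APE1 at 0.75 nM final was preincubated with compound 15 min at room temperature, then 50 nM double-stranded THF abasic-site substrate (5'-TAMRA/3'-BHQ-2) was added. Fluorescence (ex 525/em 598 nm) was read kinetically; third-minus-first read gave activity.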
BLM inh-1: Bloom syndrome helicase (human) inhibition; P54132; recombinant BLM DNA unwinding, fluorescence dequenching; Potency, µM (series often up to 56.1 µM), without a hit: at the highest dose activity change, negative = inhibition, actives largely listed as inhibitors; 350,000 tested, 0.2% active;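 also: plate controls were vehicle for no effect and no enzyme for full effect; nearly all actives have a fitted effect of over 35% in size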
TDP1 block: TDP1 (human) enzyme inhibition; recombinant TDP1, AlphaScreen DNA substrate cleavage; Potency, µM (titrated, usually from 130 µM), for the others: at the top dose activity change, negative = inhibition, most hits filed as inhibitors; 350,000 tested, 0.28% active; also: nearly all actives have a fitted effect of over 40% in size
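AlphaScreen read-out: signal falls as enzyme removes the 3' tyrosine-FITC from a 5'-biotinylated DNA oligo (15 nM, 5 min, RT). Enzyme was E. coli-made recombinant Tdp1 at 1 nM, exposed to compound for 15 min beforehand; beads 10 ug/ml, 10 min.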
DNA dye displace: displaces fluorescent dye from DNA, flagging APE1 artifacts | Potency, µM (highest dose often 28.5 µM), without a hit: at the highest dose activity change, negative = inhibition, hits mostly inhibitors | DNA fluorescent dye displacement counterscreen, fluorescence | 480 tested, 7% active | shares compounds with APE1 inh-1;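 also: loss of thiazole orange fluorescence as the dye is displaced from duplex DNA; 0% = ThO with dsDNA and no compound and -100% = ThO without dsDNA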
Endo IV inh: counter-screen for APE1 inhibitors: inhibitors of E. coli endonuclease IV | shares compounds with APE1 inh-1 | E. coli Endo IV, fluorogenic AP-site DNA cleavage | Potency, µM (highest dose often 27.1 µM), for the others: at the top dose activity change, negative = inhibition, most hits filed as inhibitors | 560 tested, 4% active;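 also: plate controls were uninhibited enzyme wells for no effect and no enzyme buffer wells for full effect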
APE1 inh-2: APE1 (human) endonuclease inhibition, confirmation. AID 2572. purified APE1, fluorogenic abasic-site DNA cleavage. 750 tested, 44% active. Potency, µM (series often up to 57.1 µM), inactives show top-dose activity change, negative = inhibition, hits mostly inhibitors. shares compounds with APE1 inh-1; also: nearly all actives have a fitted effect of over 30% in size
APE1 FP inh: displaces DNA from human APE1 in FP assay | APE1 binding to TAMRA-labelled double-stranded DNA, fluorescence polarization displacement | Potency, µM (highest dose often 28.5 µM), for inactives: at the highest dose activity, negative = inhibition, most hits filed as inhibitors | shares compounds with APE1 inh-1 | 480 tested, 7% active
BLM inh-2: confirmation of inhibitors of human Bloom syndrome helicase BLM; shares compounds with BLM inh-1; BLM DNA unwinding, fluorescence quenching, biochemical; Potency, µM, for inactives: max response, negative = inhibition, most hits filed as inhibitors; 220 tested, 40% active;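 also: strand separation dequenches TAMRA so unwinding raises red fluorescence; series mostly up to about 69 µM; nearly all actives have a fitted effect of over 45% in size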
RECQ1 conf: confirmation of human RECQ1 helicase inhibitors; shares compounds with RECQ1 inh-1; RECQ1 helicase DNA unwinding, fluorescence; Potency, µM (doses to about 229 µM), without a hit: top-dose activity change, negative = inhibition, most hits filed as inhibitors; 610 tested, 28% active; AID 2708; also: nearly all actives have a fitted effect of over 45% in size
ADP FP counter: displaces ADP in a fluorescence polarization counter-screen for RECQ1 hits; shares compounds with RECQ1 inh-1; 530 tested, 27% active; ADP fluorescence polarization displacement counterscreen; AID 2711; Potency, µM (highest dose often 228 µM), for the others: at the top dose activity change, negative = inhibition, most hits filed as inhibitors; also: nearly all actives have a fitted effect of over 45% in size
RECQ1 inh-2: blocks human RECQ1 DNA unwinding; Potency, µM (doses to about 119 µM), for inactives: at the top dose activity, negative = inhibition, hits mostly inhibitors; recombinant RECQ1 DNA unwinding, red fluorescence; 1,100 tested, 15% active; shares compounds with RECQ1 inh-1; also: nearly all actives have a fitted effect of over 50% in size
* hit, by the source's call; i = inactive; ? = inconclusive; . = not tested or not shown; ! = repeats disagree; [ ] = another dose, or the depositor's remark. Unless noted, calls follow the shape of the dose curve; as a rule, active = well fitted curve in the direction sought with a large enough effect; inconclusive = small, poorly fitted or top-dose-only effect, or another doubt; inactive = no such curve, though single readings can be large; an effect the other way counts as inactive or inconclusive. Unless noted, % is scaled to controls: 0 for no effect and ±100 for the full control effect; potency is read from the fitted curve at half-maximal effect.

SMILES	RECQ1 inh-1	LMNA splice mod	GCN5L2 inh	APE1 inh-1	BLM inh-1	TDP1 block	DNA dye displace	Endo IV inh	APE1 inh-2	APE1 FP inh	RECQ1 conf	ADP FP counter	RECQ1 inh-2	others
Cn1nc([N+](=O)[O-])nc1S(C)(=O)=O	-15%	?	3%	?	-2%	2%	-1%	0%	?	-2%	.	.	.
COc1ccc2c(c1)c(CC(=O)NCc1ccc3c(c1)OCO3)c(C)n2C(=O)c1ccc(Cl)cc1	-5%	.	.	-1%	1%	-1%	.	.	.	.	.	.	.
Nc1ccc(N2CCCCC2)cc1N1CCCCC1	8%	?	-5%	-2%	-3%	10%	.	.	.	.	.	.	.
O=C(COc1ccccc1Cl)c1ccc[nH]1	?	.	-27%	?	-26%	.	.	.	.	.	.	.	-11%
CCC(=S)/C=C1\Sc2ccc3ccccc3c2N1CCCS(=O)(=O)O	-10%	16%	43%	9%	1%	.	.	.	.	.	.	.	.
Cc1nc(S/C(=C\c2ccc(-c3ccc(C(=O)O)c(Cl)c3)o2)C(=O)O)n[nH]1	?	.	-9%	22µM*	43%	3.2µM*	.	.	40µM*	.	.	.	45µM*
CC(C)CNC1=CC(=O)CC(c2ccco2)C1 (configuration not stated)	11µM*	-1%	-17%	6.3µM*	-23%	.	1%	10%	-11%[24.4 µM]	-17%	?	?	?
O=C(c1cc(C(=O)c2ccco2)cc(C(=O)c2ccco2)c1)c1ccco1	35µM*	-6%	-14%	32µM*	-19%	?	-7%	27%	?	-5%	.	.	-55%
COc1cc(N(C)C)cc(CN(C)CCc2ccc([N+](=O)[O-])cc2)c1O	10µM*	.	?	3.2µM*	14µM*	2.2µM*	0%[57.1 µM]	3%[57.1 µM]	?	-9%[57.1 µM]	100µM*	?	50µM*
NC1=NC(=O)/C(=C\c2ccco2)S1	?	.	3%	22µM*	-22%	.	?	5%	?	-4%	.	.	-22%
O=C(O)CCCCCNC(=O)CCn1nnc2ccccc2c1=O	-12%	-4%	-10%	2%	-3%	-2%	.	.	.	.	.	.	.
O=C1CC(=O)N(Cc2ccco2)C(=S)N1	11µM*	-3%	18µM*	11µM*	?	2.5µM*	3%	35%	35µM*	?	16µM*	17%[91.9 µM]	.
O=C(COc1ccccc1C(=O)N/N=C\c1ccc(O)c(O)c1)N/N=C/c1ccc(O)c(O)c1	1µM*	11%	-21%	2.8µM*	2µM*	-7%	6.3µM*	29%	2µM*	?	2.2µM*	-14%[91.9 µM]	.
O=C(Nc1cccc(S(=O)(=O)NC2=NCCCCC2)c1)c1cc(-c2ccco2)nc2ccccc12	20µM*	.	?	13µM*	?	.	-11%	7%	?	-13%	.	.	?
CC1CCCCC12NC(=O)N(CC(=O)Nc1sc3c(c1C(N)=O)CCC3)C2=O (configuration not stated)	?	?	-26%	7.9µM*	1%	.	?	-5%	-24%[24.4 µM]	4%	.	.	-29%
COc1cc(/C=C2/C(=N)N3C(=NC2=O)SN=C3S(C)(=O)=O)ccc1OS(=O)(=O)c1ccc(C)cc1	.	.	?	-16%	-11%	2%	.	.	.	.	.	.	.
CCN[C@@H]1C[C@H](N)[C@@H](OC2OC(CN)=CCC2N)[C@H](O)[C@H]1O[C@H]1OC[C@](C)(O)[C@H](NC)[C@H]1O (some centres not stated)	.	.	.	1%[21 µM]	.	.	.	.	.	.	.	.	.
COc1ccc(Br)cc1/C=c1\sc2nc(-c3ccco3)nn2c1=O	8.9µM*	7%	?	28µM*	-25%	.	?	6%	?	-14%	20µM*	?	.
CC(=O)NC1=NC(=O)/C(=C/c2cc(C)n(-c3cccc(C(=O)O)c3)c2C)S1	?	.	-29%	3.5µM*	-4%	3.5µM*	10%	-1%	4.5µM*	?	.	.	20µM*
COc1cc(/C=C(/C#N)c2nc3ccccc3[nH]2)ccc1OCc1ccc(C(=O)O)o1	-1%	-8%	-17%	-4%	0%	-4%	.	.	.	.	.	.	.
CC(=O)Nc1ccc(S(=O)(=O)N2CCc3nc(-c4ccccc4)c4c(c3C2)CO[C@@H](C)C4)cc1	0%[11.5 µM]	1%[9.22 µM]	.	-3%[12.4 µM]	4%[12.4 µM]	15%[12.3 µM]	.	.	.	.	.	.	.
COCCN1C(=O)C(=O)/C(=C(/O)c2ccc(S(=O)(=O)N3CCOCC3)cc2)C1c1cccc(O)c1 (configuration not stated)	-3%	.	-11%	-8%	8%	.	.	.	.	.	0%	4%	.
CCN(CC)C(=O)CSc1nc2ccc(NC(=O)CSc3nnc(N)s3)cc2s1	?	-7%	-20%	?	-20%	1%	.	.	.	.	.	.	.
CCOc1cc(N2CCOCC2)c(OCC)cc1NC(C)C(=O)N1CCN(CC)CC1 (configuration not stated)	?	?	4%	10µM*	-10%	13µM*	.	.	?	.	.	.	-7%
